HPGD inh: inhibitors of human 15-hydroxyprostaglandin dehydrogenase (HPGD) | P15428 | purified HPGD, NADH fluorescence kinetic, PGE2 substrate | Potency, µM, without a hit: at the highest dose activity change, negative = inhibition, most hits filed as inhibitors | 150,000 compounds, 4.3% hits; active means well fitted inhibition curve with a large enough effect, not every such curve was filed as active; inconclusive means small, poorly fitted or top-dose-only effect, or another doubt; inactive means no such curve, though single readings can be large or run the other way; further: potency means the concentration at half of the fitted maximal effect
Target sequence (P15428 whole entry, looked up): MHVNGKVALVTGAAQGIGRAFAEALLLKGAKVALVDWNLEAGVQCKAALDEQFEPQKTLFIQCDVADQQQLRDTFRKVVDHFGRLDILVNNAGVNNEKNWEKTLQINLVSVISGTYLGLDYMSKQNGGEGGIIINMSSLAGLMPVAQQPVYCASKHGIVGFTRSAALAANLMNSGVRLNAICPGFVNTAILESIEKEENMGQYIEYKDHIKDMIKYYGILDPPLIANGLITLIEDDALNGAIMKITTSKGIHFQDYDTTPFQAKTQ
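NADH formation kinetics: reaction with 30 uM PGE2 and 1 mM NAD+ (final), 20 nM enzyme, Tris-HCl pH 8 with Tween 20, after 15 min compound preincubation at room temperature. Fluorescence change, last versus first of five reads.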
PNC assembly inh: perinucleolar compartment assembly inhibition | activity change (PNC), negative = inhibition, % at 10 µM | 140,000 compounds, 3.1% hits | PC3M PTB-GFP, PNC prevalence imaging, 16 h; active compounds read low;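 active means readout at or below -70, meaning at least 70% loss of cells showing the perinucleolar compartment, a nuclear body marking cancer cells; inconclusive means readout between -30 and a set limit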;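 further: plate controls were DMSO wells for no effect and camptothecin positive control wells for full effect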
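PC3M cells stably expressing PTB-GFP, 750–1000 cells/well, treated 16 h at 37 °C with compound (23 nl of library stock), in duplicate. After paraformaldehyde fixation and Hoechst stain, imaged at 20x; PNC prevalence scored by image analysis.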
NPSR antag: antagonists of human neuropeptide S receptor cAMP signaling; Potency, µM (highest dose often 38.3 µM), for inactives: at the highest dose activity change, negative = inhibition, usual class: inhibitors; Q6W5P4; AID 1461; 220,000 compounds, 1% hits; CHO-NPSR cells, cAMP TR-FRET, antagonist mode; further: potency means the concentration at half of the fitted maximal effect; nearly all actives have a fitted effect of over 50% in size
Target sequence (Q6W5P4 whole entry, looked up): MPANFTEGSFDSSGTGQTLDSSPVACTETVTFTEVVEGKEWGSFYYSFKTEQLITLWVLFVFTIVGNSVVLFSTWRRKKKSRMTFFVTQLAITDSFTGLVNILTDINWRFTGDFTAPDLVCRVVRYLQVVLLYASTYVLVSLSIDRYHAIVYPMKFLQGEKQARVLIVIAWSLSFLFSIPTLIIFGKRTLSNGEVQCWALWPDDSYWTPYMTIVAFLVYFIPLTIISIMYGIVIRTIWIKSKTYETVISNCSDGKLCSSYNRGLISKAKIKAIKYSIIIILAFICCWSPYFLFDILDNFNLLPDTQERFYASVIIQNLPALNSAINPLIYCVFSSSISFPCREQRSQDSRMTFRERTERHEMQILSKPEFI
IMPase inh: IMPase inhibition in cells. CHO-M1 cells, IP1 accumulation, HTRF TR-FRET ratio. 120,000 tested, under 10 active. inhibition (IP1 accumulation), % at 46.1 µM; active means well fitted curve in the direction sought with a large enough effect in the signal ratio, not every such curve was filed as active; inconclusive means small, poorly fitted or top-dose-only effect, or a change in a side signal; inactive means no such curve, though single readings can be large or run the other way; the % refers to the signal ratio;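 further: cells stimulated with carbachol in lithium chloride buffer; plate controls were DMSO basal wells for no effect and reference inhibitor wells for full effect; higher means more IMPase inhibition seen as more IP1 and lower FRET ratio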
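Carbachol-driven Gq signalling in CHO-M1 cells (2000/well) generates IP1. Compounds that block IMPase raise IP1 and so reduce the FRET signal from Eu-anti-IP1 and d2-IP1 after a 10 min room-temperature lysis.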
ALDH1A1 inh: inhibitors of human aldehyde dehydrogenase 1A1 | Purified ALDH1A1, NADH fluorescence, propionaldehyde substrate | Potency, µM (highest dose often 75.3 µM), for the others: top-dose activity, negative = inhibition, usual class: inhibitors | 220,000 compounds, 7.3% hits; active means well fitted inhibition curve with a large enough effect, not every such curve was filed as active; inconclusive means small, poorly fitted or top-dose-only effect, or another doubt; inactive means no such curve, though single readings can be large or run the other way;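 further: potency means the concentration at half of the fitted maximal effect; plate controls were no enzyme wells and a reference inhibitor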
IMPase Li cell: cell-permeable IMPase inhibitors with lithium potentiation. CHO-M1 cells, IP1 TR-FRET (IP-One), carbachol + lithium. Potency, µM (titrated, usually from 59.4 µM), inactives show at the highest dose activity, negative = IMPase inhibition, usual class: inhibitors. 210,000 compounds, 0.35% hits. AID 1457;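 further: IP1 builds up when IMPase is blocked and the TR-FRET signal falls; potency means the concentration at half of the fitted maximal effect; plate controls were basal vehicle for no effect and high inhibitor control for full effect; nearly all actives have a fitted effect of over 50% in size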
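CHO cells stably expressing M1 receptor (2000/well) were cultured 16–30 h, then exposed to compounds with a small lithium addition for 30 min at 37C. IP1 was measured by TR-FRET competition; AC50 from Hill fits.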
* hit, by the source's call; ? = inconclusive; · = no result given; [ ] = remark or other dose. Compounds with a hit are over-represented: about 11% of the library has one in this group of screens. Unless noted, the call rests on the fitted dose curve; in most records, active means well fitted curve in the direction sought with a large enough effect; inconclusive means small, poorly fitted or top-dose-only effect, or another doubt; inactive means no such curve, though single readings can be large; an effect the other way counts as inactive or inconclusive. Unless noted, on the % scale 0 is the no-effect control and ±100 the full control effect.

SMILES	HPGD inh	PNC assembly inh	NPSR antag	IMPase inh	ALDH1A1 inh	IMPase Li cell
CCOc1cc(N2CCOCC2)c(OCC)cc1NC(=O)COC(=O)c1cc(C)oc1C	-5%	-4	-12%[46.1 µM]	5	6%	5%[38.3 µM]
Cc1cccc(N2CCN(C(=S)NC3CCCCC3)CC2)c1C	·	·	11%	·	·	·
CCOC(=O)N1CCC(Nc2c(-c3ccc(C)c(C)c3)c(=O)c2=O)CC1	-8%	-28	?	9	2%	1%[38.3 µM]
CCC(C)[C@H](NC(=O)NCc1ccc(S(N)(=O)=O)cc1)C(=O)OC (stereo not given in full)	·	·	15%	·	-2%	-9%
CSc1cccc(NC(=O)COc2ccccc2)c1	18µM*	-10	0%[46.1 µM]	8	?	4%[38.3 µM]
COc1cc2c(cc1NC(=O)C(C)OC(=O)C1CC(=O)N(Cc3ccco3)C1)oc1ccccc12 (stereo not given)	28µM*	38	?	13	-10%	40%[38.3 µM]
Cc1c(NCc2cc(Cl)cc(Cl)c2O)c(=O)n(-c2ccccc2)n1C	-4%	14	-12%[46.1 µM]	8	9%	30%[38.3 µM]
O=[N+]([O-])c1ccc(N2CCOCC2)cc1N1CCCCC1	·	·	2%	·	5.6µM*	-5%
Cc1cccc(OCCCn2c(=O)oc3ccc(C)cc32)c1	·	·	23%	·	-5%	4%
C=CCn1cc(/C=N/Nc2nc3ccccc3[nH]2)c2ccccc21	?	-4	10µM*	4	-16%	14%
COc1ccc(/C=C(/C(=O)c2ccc(Cl)cc2Cl)n2cncn2)cc1	-11%	8	-18%[46.1 µM]	3	8.9µM*	6%[38.3 µM]
COc1cccc(NC(=O)CSc2nnc(-c3ccoc3C)n2-c2ccccc2)c1	-2%	-87*	-20%[46.1 µM]	10	?	6%[38.3 µM]
CC/C(=N\NC(=O)Nc1nonc1N)c1ccc(OC)c(OC)c1	·	·	-12%	·	·	·
CCCC(=O)Nc1ccc(NC(=O)Cc2ccccc2)cn1	-10%	-12	1%[46.1 µM]	5	3%	-3%[38.3 µM]
O=C(CSc1nc(-c2ccco2)cc(C(F)(F)F)n1)Nc1ccccc1C(F)(F)F	-18%	101	-38%	4	-5%	11%
COCCNC(=O)CCCCCN1C(=O)CCC1=O	16µM*	-16	19%[46.1 µM]	-3	12%	-3%
Cc1nc(SCC(=O)Nc2ccccc2)c2oc3ccccc3c2n1	·	?	?	-5	?	·
CC1Cc2ccccc2N1C(=S)Nc1cccc(S(=O)(=O)N(C)C)c1 (stereo not given)	·	·	-17%	·	?	4%
Cc1ccccc1-n1c(SC2CCOC2=O)nnc1-c1ccncc1 (stereo not given)	·	·	5%	·	-3%	2%
Cc1c(C(=O)NCCSCc2ccco2)cccc1[N+](=O)[O-]	-20%	-20	7%	·	-5%	-1%
CCOc1ccc(-n2c(C)nc3cc(C(=O)NCc4ccc5c(c4)OCO5)ccc32)cc1	?	33	-12%	·	-11%	9%
CCN(CC)CC(=O)Nc1ccccc1SCC(=O)Nc1ccsc1C(=O)OC	·	·	?	·	-9%	18%
O=C(c1nnsc1S(=O)(=O)c1ccc(Cl)cc1)N1CCOCC1	·	·	-37%	·	2.8µM*	9%
CCc1ccc(NC(=O)Cn2c3[n+](c4c(F)c(F)ccc42)CCCCC3)cc1	·	·	-10%	·	10µM*	16%
COc1ccc(CNC(=O)CN(C)S(=O)(=O)c2ccccc2)cc1	·	·	6%	·	-13%	3%
SMILES	HPGD inh	PNC assembly inh	NPSR antag	IMPase inh	ALDH1A1 inh	IMPase Li cell
Cc1cccc(OCCN2C(=O)C(=O)c3cccc(C)c32)c1	-15%	-16	5%	·	0.16µM*	-1%
COc1ccc(S(=O)(=O)N2CCOCC2)cc1NC(=O)c1cc2c(s1)CCCC2	?	-1	-18%	5	4µM*	7%
Cc1ccc(OC/C(O)=C(\C#N)c2nc3ccccc3s2)cc1	-15%	?	-2%	·	1%	1%
CN=C(Nc1ccc(C(=O)OC)cc1)SC1CC(=O)N(c2ccccc2F)C1=O (stereo not given)	-10%	-108*	-8%[46.1 µM]	14	9%	9%[38.3 µM]
O=[N+]([O-])c1c(NCCCO)cc(Sc2nc3ccccc3s2)c2nonc12	2.8µM*	47	?	3	16µM*	26%[38.3 µM]
CCOc1ccc(N2C(=O)CC(SCc3nc4ccccc4[nH]3)C2=O)cc1 (stereo not given)	·	·	-11%	·	4.5µM*	0%
Cc1cc(OCCOCCNC(C)C)cc(C)c1Cl	6%	31	21%[46.1 µM]	-1	-13%	34%[38.3 µM]
COc1cc(NC(=O)CN2CCN(c3ccccc3F)CC2)cc(OC)c1	-3%	?	-21%[46.1 µM]	0	22µM*	15%[38.3 µM]
CCc1nnc(NC(=O)CSc2nc3ccccc3s2)s1	-8%	34	-2%[46.1 µM]	-5	-4%	-3%
COc1ccc(S(=O)(=O)N(C(=O)c2ccco2)c2cc3sc(=O)oc3c3ccccc23)cc1	?	?	-12%	·	25µM*	11%
O=C(Nn1cnnc1)c1ccncc1	·	-20	-6%[46.1 µM]	-13	6%	·
O=C(NCc1ccccc1Cl)C1CCCN(c2nc3ccsc3c(=O)s2)C1 (stereo not given)	·	·	?	·	-9%	?
Cc1cc(C)cc(NC(=O)c2ccccc2CC[N+](=O)[O-])c1	-18%	30	-16%[46.1 µM]	-15[1.84 µM]	2.8µM*	35%[38.3 µM]
CCCCN=C1NN=C(c2ccc(C)c(C)c2)CS1	·	·	-13%	·	20µM*	-8%
O=C(CSc1ncn[nH]1)c1ccccc1	22µM*	26	-10%[46.1 µM]	-6	?	11%[38.3 µM]
CC(Oc1cccc(Cl)c1)C(=O)Nc1cc(=O)n(C)c(=O)n1C (stereo not given)	3%	-24	-19%[46.1 µM]	18	20%	23%[38.3 µM]
Cc1nc(N2CCN(C(=O)c3ccco3)CC2)c2c3c(sc2n1)CC(C)CC3 (stereo not given)	·	·	?	·	13µM*	26%
O=C(Cc1ccccc1)N1CCC(c2ccccc2)C1 (stereo not given)	·	·	-12%	·	25µM*	·
CCOCCCNC(=O)c1cc2c(=O)n3cccc(C)c3nc2n1C	?	-116*	0%[46.1 µM]	9	?	8%[38.3 µM]
O=C(CSCc1ccc(Cl)cc1)Nc1ccccc1O	·	·	-2%	·	-2%	10%
CCCCc1nnc(NC(=O)Cn2cnc3ccccc3c2=O)s1	·	·	-5%	·	-16%	10%
O=C(O)c1cccc(NC(=S)NC(=O)c2ccc(-c3ccc(Cl)cc3)o2)c1	·	·	-43%	·	?	-8%
C[C@@H](C(=O)NCc1cccc2ccccc12)[C@H]1C[C@]1(C)[C@H](NC(=O)OCc1ccccc1)c1ccccc1	?	·	·	·	?	2%

Compound activity: PubChem BioAssay, National Center for Advancing Translational Sciences (NCATS)
